The values that follow come from PubChem BioAssay.

Each structure is given as a SMILES string. Several values for one entry are separate records, joined by “and”; a condition that tells them apart may be missing. Equal entries are not always repeated. Activity calls are given as the source filed them.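 The calls were made as follows, unless noted: active = thallium flux through the channel raised or lowered by more than 3 SD from vehicle-only wells, actives on both sides; inactive = the rest.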

The nature of assay [1]: P. berghei load reduction in hepatocytes – cell-based, HepG2, luciferase luminescence, HepG2 viability, primary screen (AID 624349; in the data active = parasite load remaining mostly below about 12%, no sharp cut-off; inactive = mostly above about 10%;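 also: 100% = mean of DMSO negative control wells on the same plate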). Conditions: P. berghei liver stage in HepG2, luciferase luminescence, concentration not given here; parasite load remaining: stronger effect = lower value; viability: measured here: HepG2 viability without parasites.
Assay [2] in a line: signal quenchers or enhancers, Cy5 substrate/SSB – biochemical, NIH Clinical Collection, E. coli SSB, artefact control for HCV NS3 helicase inhibitor project (AID 743268; call rule not given here). The conditions noted are these: Cy5-oligo bound E. coli SSB, fluorescence interference.
Assay [3] relates to Hepatitis C virus NS3 helicase. Put plainly: blockers of NS3h binding to DNA – biochemical, fluorescence polarization, NIH Clinical Collection, primary screen (AID 743270; call rule not given here). Conditions: NS3 helicase binding to Cy5-dT15 DNA, stronger effect = higher value, concentration not given here.
The target in assay [4] is Single-stranded DNA-binding protein (Escherichia coli (strain K12)) (UniProt P0AGE0). Put plainly: SSB-ssDNA binding inhibitors – biochemical, fluorescence polarization, NIH Clinical Collection, counter-screen for HCV NS3 helicase inhibitor project (AID 743271; in the data active = inhibition above about 28%). The conditions noted are these: E. coli SSB-DNA binding, stronger effect = higher value, concentration not given here. (In fluorescence polarisation assays a small probe gives low polarisation when free and higher when bound to something large.)

The nature of assay [5]: compounds distorting NS3 helicase fluorescence signal – biochemical, NIH Clinical Collection, artefact control for HCV NS3 helicase inhibitor project (AID 743272; call rule not given here;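 also: HCV NS3 helicase with a Cy5 labelled single stranded DNA probe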). The conditions noted are these: fluorescence interference counterscreen, HCV NS3 helicase assay; stronger effect = lower value. A general note: Counterscreens check selectivity or assay interference.
The nature of assay [6]: modulation of C. elegans fzo-1 (AID 1259413; call rule not given here;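 also: fzo-1 mutant C. elegans worms in liquid wells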). Conditions: C. elegans fzo-1 modulator screen, mean read-out; stronger effect = higher value.
A short description of assay [7]: viability loss with induced miR-34 in A549 – imaging, A549 dox-inducible miR-34, nuclei and caspase counts, primary screen (AID 1347080;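 active = compounds whose cell count with miR-34 switched on is under 0.7 times the count with it off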). Conditions: A549 miR-34 inducible, Hoechst nuclei count, 48 h.
The next assay concerns F380Y. Put plainly: BK channel mutant inhibitors and activators – cell-based, U2OS BacMam, thallium flux, beta subunits, selectivity assay, profiling panel (AID 1259406).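 Also: initial slope of Thallos dye fluorescence rise after thallium is added; log ratio against the mean of 0.3% DMSO vehicle wells on the same plate.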 Conditions: U2OS BacMam BK variants, at 30 µM.
The next assay deals with F380Y/beta1. The description is as above. Conditions: U2OS BacMam BK variants, at 30 µM.
For a further assay, the system named is F380Y/beta2Delta. Described as above. Conditions: U2OS BacMam BK variants, at 30 µM.
The next assay relates to F380Y/beta4. Described as above. The conditions noted are these: U2OS BacMam BK variants, at 30 µM.
Assay [8] deals with Calcium-activated potassium channel subunit alpha-1 (Homo sapiens) + Leucine-rich repeat-containing protein 26 (Homo sapiens) (UniProt Q12791+Q2I0M4). The description is as above. The conditions noted are these: U2OS BacMam BK variants, F380Y/Slo1WT/gamma1, at 30 µM.
Calcium-activated potassium channel subunit alpha-1 (Homo sapiens) + Leucine-rich repeat-containing protein 26 (Homo sapiens), sequence (Q2I0M4 whole entry, looked up, one chain of several): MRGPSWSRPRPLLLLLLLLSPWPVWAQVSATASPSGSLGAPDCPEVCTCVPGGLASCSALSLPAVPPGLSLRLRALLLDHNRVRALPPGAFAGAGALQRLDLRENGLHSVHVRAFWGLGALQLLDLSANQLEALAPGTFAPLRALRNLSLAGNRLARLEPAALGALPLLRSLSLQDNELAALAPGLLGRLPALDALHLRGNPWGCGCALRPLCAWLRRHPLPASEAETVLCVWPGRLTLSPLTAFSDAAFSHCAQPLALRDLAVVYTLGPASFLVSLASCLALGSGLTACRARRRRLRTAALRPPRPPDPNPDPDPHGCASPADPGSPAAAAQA
A further assay concerns R275C. The assay is described as above. Conditions: U2OS BacMam BK variants, at 30 µM.
Another assay concerns R275C/beta1. Described as above. The conditions noted are these: U2OS BacMam BK variants, at 30 µM.
The test system of a further assay is R275C/beta2Delta. The assay is described as above. The conditions noted are these: U2OS BacMam BK variants, at 30 µM.
The next assay has as its system R275C/beta4. The assay is described as above. The conditions noted are these: U2OS BacMam BK variants, at 30 µM.
The next assay concerns R275C/Slo1WT/beta2. The description is as above. Conditions: U2OS BacMam BK variants, at 30 µM.
Assay [9] in a line: MELAS cybrid and Rieske KO viability enhancers – cell-based, MELAS cybrids, Rieske KO mouse fibroblasts, CellTiter-Glo, primary screen (AID 1508586;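 active = mean z-score across replicates of 1.96 or higher in either the MELAS or the Rieske mutant cell line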;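 also: z relative to plate mean and SD of compound and empty wells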). Conditions: low glucose. Background: In ATP-based viability assays light output follows the ATP content of the culture.
The mark [10] stands for this setting: stronger effect = lower value, cell number ratio, induced over uninduced.
[11] abbreviates: measured here: relative caspase fold change +Dox/-Dox.
Setting [12] is: measured here: total cells with miR-34 induction, stronger effect = lower value.
The mark [13] stands for this setting: measured here: total cells without miR-34 induction.
[14] abbreviates: MELAS cybrid survival, CellTiter-Glo 48 h, stronger effect = higher value.
[15] abbreviates: Rieske KO mouse fibroblast survival, CellTiter-Glo 72 h.

The viability is a read-out of living cells in per cent, often relative to untreated cells. Broadly, the inhibition is the change of the read-out against control, counted positive when it falls. With `CC(=O)OCC(=O)C12OC3(CCCC3)OC1CC1C3CCC4=CC(=O)C=CC4(C)C3(F)C(O)CC12C` (configuration not stated), the parasite load remaining in [1] was 72.8% (inactive). The compound also had a viability in [1] of 95.1%. In addition, the fluorescence ratio in [2] is 1.06 (inactive); in [5], 0.98 (inactive). Also, the inhibition in assay [3] is -5% (inactive); in assay [4], 0.29% (inactive). For the same compound, the mean signal in assay [6] is 242 (inactive). For the same compound, the fold change in assay [7] (setting [10]) was 0.97 (inactive); in assay [7] (setting [11]) it was 1.12. The cell count was 5910 in assay [7] (setting [12]) and 6100 in assay [7] (setting [13]). Also, the log fold change Tl+ flux with F380Y is 0.16 (active); in the assay with F380Y/beta1, -0.0293 (inactive); in the assay on F380Y/beta2Delta, 0.0485 (inactive); in the assay with F380Y/beta4, -0.0119 (inactive); in [8], 0.0537 (inactive); with R275C, -0.00403 (inactive). For the same compound, the log fold change Tl+ flux with R275C/beta1 was 0.0957 (inactive); with R275C/beta2Delta it was 0.0763 (inactive); in the assay on R275C/beta4, 0.0347 (inactive); with R275C/Slo1WT/beta2 it was 0.084 (inactive).

Regarding `COc1ccnc(CS(=O)c2nc3cc(OC(F)F)ccc3[nH]2)c1OC` (configuration not stated), the parasite load remaining in [1] is 94.6% (inactive). For the same compound, in assay [1], the viability came to 75.5%. For the same compound, the figures for the fluorescence ratio in [2] and in assay [5] were 1.07 (inactive) and 1.05 (inactive), respectively. Also, the inhibition was -2.77% (inactive) in [3] and 1.44% (inactive) in [4]. In addition, the mean signal in [6] was 243 (inactive). For the same compound, the results for the fold change in [7] (setting [10]) and in assay [7] (setting [11]) were 0.937 (inactive) and 1.32, respectively. Further, the cell count stood at 9070 in [7] (setting [12]) and 9680 in assay [7] (setting [13]). Moreover, the z-score in [9] (setting [14]) is 1.33 (inactive); in assay [9] (setting [15]) it was 0.907. For the same compound, the log fold change Tl+ flux in the assay with F380Y was -0.000729 (inactive); in the assay with F380Y/beta1 it was -0.0068 (inactive); in the assay with F380Y/beta2Delta it was 0.0285 (inactive); with F380Y/beta4 it was -0.0379 (inactive); in assay [8], 0.0336 (inactive); with R275C it was -0.0182 (inactive). The log fold change Tl+ flux with R275C/beta1 was 0.0487 (inactive); in the assay with R275C/beta2Delta it was 0.0404 (inactive); with R275C/beta4, -0.00392 (inactive); in the assay on R275C/Slo1WT/beta2, -0.00592 (inactive).

Consider `CCC(C)n1ncn(-c2ccc(N3CCN(c4ccc(OCC5COC(Cn6cncn6)(c6ccc(Cl)cc6Cl)O5)cc4)CC3)cc2)c1=O` (configuration not stated), for which, in assay [1], the parasite load remaining is 26.8% (inactive) and 13.6% (inactive). Besides, the viability in [1] was 59.8% and 65%. Further, the fluorescence ratio in assay [2] was 0.99 (inactive); in assay [5] it was 1 (inactive). In addition, the inhibition in assay [3] was 2.77% (inactive); in assay [4] it was -1.64% (inactive). Also, the mean signal in [6] was 270 (inactive). Besides, the fold change in assay [7] (setting [10]) is 0.793 (inactive) and 0.866 (inactive); in [7] (setting [11]), 1.39 and 1.62. Besides, the cell count is 5650 and 9680 in assay [7] (setting [12]); 7130 and 11200 in assay [7] (setting [13]). The z-score in [9] (setting [14]) is -0.416 (inactive) and -0.441 (inactive); in [9] (setting [15]) it was 0.947 and 1.02. Moreover, the log fold change Tl+ flux is 0.0299 (inactive) with F380Y; 0.0346 (inactive) with F380Y/beta1; -0.00576 (inactive) with F380Y/beta2Delta; 0.0111 (inactive) in the assay with F380Y/beta4; 0.0139 (inactive) in assay [8]; -0.015 (inactive) with R275C. The log fold change Tl+ flux in the assay with R275C/beta1 is 0.0149 (inactive); with R275C/beta2Delta, 0.0172 (inactive); with R275C/beta4, -0.00424 (inactive); in the assay on R275C/Slo1WT/beta2 it was 0.0617 (inactive).
